Here are results for 20 compounds from PubChem BioAssay (NCI).

Compounds without any hit were thinned out: in the full panel of roughly 79,000, 15% have a hit. A number with no mark means an inactive call. The source made the active and inactive calls. Cut-off read from the data, not from the text of the source: active = growth inhibition above about 70%; inactive = the rest.

A short description of assay [1]: NCI Yeast Anticancer Drug Screen. Data for the rad50 strain (AID 155).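 Note: 0% = growth of vehicle-only cultures of the same strain.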 The conditions noted are these: S. cerevisiae rad50 strain growth inhibition; at 50.0 µM; stronger effect = higher value. The gist of the method:
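Relative growth inhibition (compound vs vehicle) was measured in yeast with a defined repair-gene alteration.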

Assay [2] can be described thus: NCI Yeast Anticancer Drug Screen. Data for the mec2-1 strain (AID 157). As to conditions: S. cerevisiae mec2-1 strain, at 50.0 µM, stronger effect = higher value. The gist of the method:
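Each compound was tested on mec2-1 yeast, a strain altered in DNA damage repair or cell cycle control. Growth inhibition is reported relative to vehicle.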

The nature of assay [3]: NCI Yeast Anticancer Drug Screen. Data for the sgs1 mgt1 strain (AID 161).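 Note: 0% = growth of cultures given vehicle only.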 The conditions noted are these: S. cerevisiae sgs1 mgt1 strain, at 50.0 µM, stronger effect = higher value. The gist of the method:
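Inhibition of yeast growth, normalised to vehicle-treated controls, is reported for a strain bearing genetic alterations in DNA damage repair.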

A short description of assay [4]: NCI Yeast Anticancer Drug Screen. Data for the cln2 rad14 strain (AID 165).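 Note: 0% = growth equal to vehicle treated cultures.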 As to conditions: S. cerevisiae cln2 rad14 strain, at 50.0 µM, stronger effect = higher value. The gist of the method: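 Test compounds were added to cln2 rad14 yeast cultures; inhibition of growth was then determined by comparison with vehicle treatment.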
A short description of assay [5]: NCI Yeast Anticancer Drug Screen. Data for the bub3 strain (AID 167). As to conditions: S. cerevisiae bub3 mutant strain, at 50.0 µM, stronger effect = higher value. The gist of the method: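 Screening used yeast with an engineered genetic alteration affecting cell cycle control. Compound-exposed cultures were compared with vehicle cultures, and reduced growth was taken as inhibition.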

Assay [6] is described as follows: NCI Yeast Anticancer Drug Screen. Data for the mlh1 rad18 strain (AID 175). The conditions noted are these: S. cerevisiae mlh1 rad18 strain growth inhibition; at 50.0 µM; stronger effect = higher value. The gist of the method: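 Inhibition values reflect reduced growth of mutant yeast versus vehicle-treated controls following compound exposure; the mutations affect DNA damage repair.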

As to `Cn1cccc1/C=N/N=C(/N)NO`, the growth inhibition was 22.9% in assay [1]; -9.85% in assay [2]; -13.7% in assay [3]; -4.5% in assay [4]; -18.5% in assay [5]; -0.4% in assay [6].
As to `Cc1ccccc1NS(=O)(=O)c1c(N)ncn1C`, the growth inhibition in assay [1] is -5.2%; in assay [2], 3.55%; in assay [3] it was -0.9%; in assay [4] it was -29.3%; in assay [5] it was -0.65%; in assay [6], 5.25%.
Turning to `Cc1ccc(-c2cc(=O)c3cc(C)c(C)c(C(=O)O)c3o2)cc1[N+](=O)[O-]`, the growth inhibition in assay [1] was -20.7%; in assay [2], -5.1%; in assay [3] it was -1.05%; in assay [4] it was 12.2%; in assay [5], 2%; in assay [6], 31.1%.
As for `CCCCCc1cc(C(=O)NN)c2ccccc2n1`, the growth inhibition in assay [1] is -29.7%; in assay [2], -25%; in assay [3], -12.6%; in assay [4], -15.8%; in assay [5], 33.1%; in assay [6] it was -12.8%.
Consider `CC(=O)Nc1cc2c(cc1Cl)-c1cc(Cl)c(Cl)cc1C2=O`, for which the growth inhibition in assay [1] was -18.1%; in assay [2], -2.55%; in assay [3], -9.85%; in assay [4], -25.1%; in assay [5], -20.7%; in assay [6], -17.5%.
For the compound `CCOc1cc([N+](=O)[O-])c(OCC)cc1Cl`, the growth inhibition is -24.6% in assay [1]; -53.5% in assay [2]; -19.9% in assay [3]; 11% in assay [4]; -17.6% in assay [5]; -29.6% in assay [6].
Take `N#CCCN(CCC#N)C(=O)Nc1cccc2ccccc12`: the growth inhibition was 10.2% in assay [1]; -9.15% in assay [2]; 5.7% in assay [3]; 12.8% in assay [4]; -2.25% in assay [5]; -16.5% in assay [6].
For `CCOC(=O)N1CCN(c2c(N)nc(C)[nH]c2=O)CC1`, the growth inhibition in assay [1] is -49.6%; in assay [2], -20.9%; in assay [3], -55.3%; in assay [4], -14.8%; in assay [5], 19.1%; in assay [6] it was -58.5%.
Consider `O=C(Cc1nccc2c1[nH]c1ccccc12)OC1C#CCSCC#C/C=C\1` (stereo not given), for which the growth inhibition is -0.55% in assay [1]; 17.8% in assay [2]; 9.5% in assay [3]; -14.7% in assay [4]; 12.3% in assay [5]; -1.15% in assay [6].
Regarding `CNS(=O)(=O)c1ccccc1C(=N)c1ccccc1`, the growth inhibition was -0.3% in assay [1]; -8.25% in assay [2]; -27.6% in assay [3]; -4.95% in assay [4]; -45.9% in assay [5]; -31.4% in assay [6].
Turning to `C=CCOC(=O)C(C#N)C(C)CC(=O)OCC` (stereo not given), the growth inhibition is -5.65% in assay [1]; -1.15% in assay [2]; -22.9% in assay [3]; -0.35% in assay [4]; 5.25% in assay [5]; -5.55% in assay [6].
`CC(C)(C)OC(=O)NCS(=O)(=O)N(Cc1ccccc1)Cc1ccccc1`: the growth inhibition in assay [1] was 91.8% (active); in assay [2], 89% (active); in assay [3], 51.7%; in assay [4], 82.6% (active); in assay [5] it was 79.4% (active); in assay [6], 89.7% (active).
With `CCOc1c(N=Nc2ccccc2Cl)c(C)nn1C(N)=S`, the growth inhibition in assay [1] was -14.2%; in assay [2] it was 8.7%; in assay [3] it was 45.5%; in assay [4], -2.25%; in assay [5], 53.4%; in assay [6], 49.4%.
As to `COc1ccc2c(c1)c(=O)c1ccccc1n2/C=C/C(=O)O`, the growth inhibition in assay [1] is -6%; in assay [2], -14.8%; in assay [3] it was -8.9%; in assay [4] it was 3.75%; in assay [5] it was -3.05%; in assay [6], 2.25%.
For `COc1cc(/C=C/c2cc(/C=C/c3ccc(O)c(OC)c3)c([N+](=O)[O-])cc2[N+](=O)[O-])ccc1O`, the growth inhibition in assay [1] is 66.3%; in assay [2], 23.8%; in assay [3] it was 42.4%; in assay [4] it was -4.45%; in assay [5], 7.15%; in assay [6], 47.7%.
Regarding `CC1CC(=O)c2cc3oc(=O)n(C)c3cc21` (stereo not given), the growth inhibition was -3.4% in assay [1]; -4.15% in assay [2]; -6.2% in assay [3]; -20.5% in assay [4]; 19.2% in assay [5]; -0.45% in assay [6].
Consider `N#Cc1c(-c2ccccc2)cc(-c2ccc(Cl)cc2)[nH]c1=S`, for which the growth inhibition in assay [1] is 5.3%; in assay [2], 8.2%; in assay [3], -19.1%; in assay [4], 20.5%; in assay [5], 42.2%; in assay [6] it was 4.65%.
As for `CC(C)(C)C1CCC(C(=O)c2ccccc2)CC1` (stereo not given), the growth inhibition in assay [1] was -7.75%; in assay [2], -4.05%; in assay [3], -0.75%; in assay [4], -45.3%; in assay [5], -28.6%; in assay [6], 1.7%.
As for `CC(C)NC(=O)Oc1ccccc1C(=O)OCc1ccccc1`, the growth inhibition in assay [1] is -0.45%; in assay [2] it was 14.1%; in assay [3] it was 28.9%; in assay [4], -15.1%; in assay [5] it was 13.4%; in assay [6], 21.2%.
Regarding `CC1=CCC2(C#N)CCC1C2O` (stereo not given), the growth inhibition in assay [1] was 15.2%; in assay [2], 17.8%; in assay [3] it was 8.1%; in assay [4] it was 22.4%; in assay [5], 10.4%; in assay [6], 17.6%.
